Test results published in PubChem BioAssay AID602292 (National Center for Advancing Translational Sciences (NCATS), 2012).
About 380 (29%) of roughly 1,300 compounds were called active. Roughly 37% stayed inconclusive and do not appear here. Calls come from the whole dose curve; as a rule, active = well fitted inhibition curve with a large enough effect; inconclusive = small, poorly fitted or top-dose-only effect; inactive = flat fitted curve, though single readings scatter. Some of the results follow. Entries that show only a call come without a potency.
Note: nearly all actives have a fitted effect of over 80% in size.
Potency is the fitted concentration of half-maximal effect.

Each molecule was assayed against Thyrotropin receptor (Homo sapiens) (UniProt P16473) (assay: qHTS for antagonists of the Thyroid Stimulation Hormone Receptor: Hit Validation in Primary Screen). Conditions: TSHR-expressing cells, cAMP antagonist mode; series mostly up to 58 µM.
Sequence of Thyrotropin receptor (Homo sapiens) (P16473 whole entry, looked up): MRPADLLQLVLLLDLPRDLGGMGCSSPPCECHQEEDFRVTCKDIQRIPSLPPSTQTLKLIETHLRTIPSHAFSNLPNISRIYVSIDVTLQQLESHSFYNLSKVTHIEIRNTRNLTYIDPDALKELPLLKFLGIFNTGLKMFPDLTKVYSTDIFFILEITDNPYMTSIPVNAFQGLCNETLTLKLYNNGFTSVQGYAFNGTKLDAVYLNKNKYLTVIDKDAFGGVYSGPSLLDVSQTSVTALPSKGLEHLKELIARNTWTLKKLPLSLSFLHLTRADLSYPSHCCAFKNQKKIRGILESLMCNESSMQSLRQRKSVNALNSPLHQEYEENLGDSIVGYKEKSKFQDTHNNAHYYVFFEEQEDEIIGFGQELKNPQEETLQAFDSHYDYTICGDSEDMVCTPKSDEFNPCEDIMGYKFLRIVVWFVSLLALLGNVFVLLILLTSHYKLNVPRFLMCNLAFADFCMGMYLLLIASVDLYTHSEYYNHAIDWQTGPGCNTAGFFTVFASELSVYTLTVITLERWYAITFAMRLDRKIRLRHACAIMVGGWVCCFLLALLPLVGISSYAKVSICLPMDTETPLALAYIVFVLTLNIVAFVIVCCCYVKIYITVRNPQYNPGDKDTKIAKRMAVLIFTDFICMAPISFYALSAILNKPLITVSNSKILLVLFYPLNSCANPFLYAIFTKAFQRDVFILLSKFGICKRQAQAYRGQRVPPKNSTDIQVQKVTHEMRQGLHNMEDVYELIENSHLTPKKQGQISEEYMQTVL
Summary of the method: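 Competitive HTRF detected cAMP in lysates of TSHR cells, read 30 minutes after antibody and d2 addition at room temperature. Before lysis, cells had 2 hours at 37 deg C with compound plus EC80 TSH, 4nM final.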
With `Cc1ncsc1CCOC(=O)C1C2CC3CC(C2)CC1C3` (stereo unspecified) the Potency was 30.1 µM (active). For `Cc1ccc(NC(=O)CCc2nnc3ccc(NCc4ccco4)nn23)nc1`, the Potency was “inactive”. In the case of `Cc1cc(=O)[nH]c(SCC(=O)Nc2ccc(Br)cc2)c1C#N`, the Potency is reported as 7.57 µM (active). In the case of `COCCNC(=O)CN1C(=O)c2cccc3cccc1c23`, the Potency is reported as “inactive”. For `COC(=O)c1ccc(NC(=O)c2ccccc2)o1`, the Potency was “inactive”. `COC(=O)Cc1c(C)[nH]n(-c2cc(Cl)cc(Cl)c2)c1=O` was tested, and the Potency was “inactive”. In the case of `COc1ccc(CCNC(=O)c2ccc(Cl)c(S(=O)(=O)N3CCCCCC3)c2)cc1`, the Potency is reported as 16.9 µM (active). With `N#CC(C#N)=NNc1ccc(S(=O)(=O)N2CCCCC2)cc1` the Potency was 3.01 µM (active). `COc1cccc(NC(=S)N2CCCN(Cc3ccc(F)cc3)C2)c1` was tested, and the Potency was “inactive”. With `O=C(N[C@H]1C/C=C\C(c2cccc(F)c2)N(Cc2ccccc2)C(=O)C1)OCC1c2ccccc2-c2ccccc21` (stereo partly specified) the Potency was “inactive”. For `CCOc1ccc(C2NC(=O)c3ccccc3O2)cc1OC` (stereo unspecified), the Potency was “inactive”. `Cc1ccc(-c2nc3ccc(C(=O)O)cc3nc2-c2ccc(C)cc2)cc1` was tested, and the Potency was 23.9 µM (active). `O=c1[nH]cccc1-c1nc2ccccc2n1Cc1ccc(F)cc1` was tested, and the Potency was “inactive”. With `CCOC(=O)c1c(NC(=O)CN2C(=O)NC(C)(c3ccc(OC(F)F)cc3)C2=O)sc(C)c1C` (stereo unspecified) the Potency was “inactive”. In the case of `CCOc1cc(C(=O)NC2CC(C)(C)NC(C)(C)C2)cc(OCC)c1OCC`, the Potency is reported as “inactive”. In the case of `O=C(CNC(=O)c1ccco1)OCC(=O)c1ccccc1`, the Potency is reported as “inactive”. `O=C(N/N=C/c1cccc(Oc2ccc([N+](=O)[O-])cc2[N+](=O)[O-])c1)c1cncc(Br)c1` was tested, and the Potency was 30.1 µM (active). `Nc1ccc(C(=O)NC2CCSc3ccccc32)cc1[N+](=O)[O-]` (stereo unspecified) was tested, and the Potency was “inactive”. With `COc1cccc(CNC(=O)c2nnn(CC(=O)Nc3cc(Cl)ccc3C)c2N)c1` the Potency was “inactive”. In the case of `COc1cc([N+](=O)[O-])cc(/C=C2/SC(=S)N(Cc3ccccc3)C2=O)c1O`, the Potency is reported as 10.7 µM (active). For `COC(=O)c1cc(=O)n(-c2c(Cl)cc(C(F)(F)F)cc2Cl)[nH]1`, the Potency was “inactive”. `O=C(Nc1ccc([N+](=O)[O-])cc1Cl)c1cc(Cl)ccc1O` was tested, and the Potency was 0.338 µM (active). With `CC(C)N(Cc1ccccc1)C(=O)COC(=O)c1cnc(Cl)c(Cl)c1` the Potency was 23.9 µM (active). `N#Cc1ccc(NC(=O)Nc2ccc(Cl)cc2)cc1` was tested, and the Potency was 7.57 µM (active). With `CCn1c(=S)sc2c(=O)n(CC(=O)Nc3ccccc3OC)c(C)nc21` the Potency was “inactive”. With `CC(NC(=O)c1cc(=O)[nH]c2ccccc12)c1ccc(F)cc1F` (stereo unspecified) the Potency was “inactive”. With `CCN(CC)S(=O)(=O)c1cccc(NC(=O)CCSc2ccc(Cl)cc2)c1` the Potency was 30.1 µM (active). For `CN(C)c1ccc(NC(=O)C2C3C=CC(C3)C2C(=O)O)cc1` (stereo unspecified), the Potency was “inactive”. For `O=C(CN1C(=O)NC2(CCCCCC2)C1=O)N1CCC(Cc2ccccc2)CC1`, the Potency was 21.3 µM (active). With `N#CC1=C(C2CC2)CC(c2ccccc2)C(C#N)=C1N` (stereo unspecified) the Potency was “inactive”. In the case of `COc1ccc(N(CC(=O)Nc2cc(Cl)ccc2OC)S(=O)(=O)c2c(C)noc2C)cc1`, the Potency is reported as “inactive”. `COc1cc(NC(=O)c2cc3ccccc3cc2O)c(OC)cc1Cl` was tested, and the Potency was 10.7 µM (active). With `Cc1ccc(/C=C/C(=O)Nc2ccc(Oc3ccccc3)cc2)o1` the Potency was 23.9 µM (active). `COc1ccc(N2CCN(C(=O)[C@H](C)NC(=O)c3ccccc3Cl)CC2)cc1` was tested, and the Potency was “inactive”. For `Cc1ccccc1Oc1cc(-n2ncc(Cl)c(Cl)c2=O)ncn1`, the Potency was 12 µM (active). For `CC(CNC(=O)c1cc(COc2ccc3ncccc3c2)on1)c1ccccc1` (stereo unspecified), the Potency was 23.9 µM (active). With `C=CC(C)(C)c1c2occc2c(O)c2ccc(=O)oc12` the Potency was 16.9 µM (active). `Cc1ccc(CCNC(=O)C2CC(c3cc(C(F)(F)F)cc(C(F)(F)F)c3)=NO2)cc1` (stereo unspecified) was tested, and the Potency was “inactive”. For `N#C/C(=N\Nc1cccc([N+](=O)[O-])c1)C(=O)c1ccc(Br)cc1`, the Potency was 15.1 µM (active). `COc1ccc(OC)c2c1C(=O)C(Cl)=C(Cl)C2=O` was tested, and the Potency was 33.8 µM (active). For `COc1ccc(CNC(=O)C(C)OC(=O)c2cccs2)cc1` (stereo unspecified), the Potency was “inactive”. `O=C(c1ccc2c(c1)N(Cc1ccccc1)C(=O)c1ccccc1S2)N1CCCC1` was tested, and the Potency was “inactive”. For `CCc1ccccc1NC(=O)C1CCCN(S(=O)(=O)c2ccc3c(c2)CC(C)N3C(C)=O)C1` (stereo unspecified), the Potency was “inactive”. In the case of `N/C(=N\OC(=O)Nc1ccccc1)c1cccc(C(F)(F)F)c1`, the Potency is reported as “inactive”. With `Cc1ccc(C(=O)Nc2ccc(Br)c(C(F)(F)F)c2)cc1` the Potency was 23.9 µM (active). `Cc1nc(SCC(=O)N2CCN(c3ccccc3)CC2)n[nH]1` was tested, and the Potency was “inactive”. `COc1ccc(C(C(=O)NC(C)(C)C)N(CCc2ccccc2)C(=O)CCC(=O)Nc2cc(C)on2)cc1` (stereo unspecified) was tested, and the Potency was “inactive”. With `CN(CC(=O)Nc1ccccc1C(F)(F)F)Cc1c(O)ccc2ccccc12` the Potency was “inactive”. In the case of `COc1ccc(C(CC(=O)N2CCOCC2)c2c(OC)cc(OC)c3c(-c4ccccc4)cc(=O)oc23)cc1` (stereo unspecified), the Potency is reported as “inactive”. With `O=C(COc1ccc(Cl)cc1Cl)Nc1ccc(C(=O)Nc2ccccc2C(=O)O)cc1` the Potency was 23.9 µM (active). For `NS(=O)(=O)c1ccc(CCNC(=O)c2cc3ccccc3s2)cc1`, the Potency was “inactive”. For `CSc1cccc(NC(=O)CN2C(=O)COc3ccc(S(=O)(=O)N4CCOCC4)cc32)c1`, the Potency was “inactive”. With `O=C(CSc1ncnc2ccccc12)c1ccc2c(c1)OCCO2` the Potency was 26.9 µM (active). With `O=[N+]([O-])c1cc(Br)c(O)c(/C=N/Nc2nc3ccccc3s2)c1` the Potency was 2.39 µM (active). For `Clc1c(CSc2nc3ccccc3o2)nc2ccccn12`, the Potency was 23.9 µM (active). For `COc1ccc(F)cc1CN1CCN(C(=O)CCC(=O)Nc2nnc(CC(C)C)s2)CC1`, the Potency was “inactive”. For `CCOc1ccc(-n2c(SCC(=O)Nc3cc(C)on3)nc3c(c2=O)SCC3)cc1`, the Potency was “inactive”. For `O=C(COC(=O)c1ccccc1C(=O)c1ccc(Cl)c([N+](=O)[O-])c1)NC1CCCCCC1`, the Potency was 23.9 µM (active). `Cc1cc(C)cc(N=C2NC(=O)CS2)c1` was tested, and the Potency was “inactive”. In the case of `CC1=C/C(=N\OS(=O)(=O)c2ccccc2)C(C)=CC1=O`, the Potency is reported as 4.78 µM (active). With `CC(=O)Oc1c(I)cc(I)cc1C(=O)Nc1ccc(Cl)cc1` the Potency was 1.9 µM (active). `O=C(Nc1nc2ccc(F)cc2s1)C1CCN(S(=O)(=O)c2cc([N+](=O)[O-])ccc2Cl)CC1` was tested, and the Potency was 19 µM (active). For `O=[N+]([O-])c1ccc(NC(=S)NCCc2ccc(F)cc2)cc1`, the Potency was 9.53 µM (active). In the case of `COC(=O)CSc1nc(NCc2ccccc2)nc(N(C)C)n1`, the Potency is reported as “inactive”. With `Cc1ccc(-n2c(Cl)c(Cl)nc(Cl)c2=O)cc1` the Potency was 26.9 µM (active). `COc1ccc2nc(NC(=O)c3ccccc3[N+](=O)[O-])sc2c1` was tested, and the Potency was “inactive”. With `Cc1cccc(NC(=O)C2CCN(S(=O)(=O)c3ccc4c(c3)NC(=O)CO4)CC2)c1` the Potency was “inactive”. `COc1ccc(OCC(=O)NC(=S)Nc2ccc(N3CCOCC3)c(Cl)c2)cc1` was tested, and the Potency was 19 µM (active). With `COC(=O)c1sc(NC(=O)C(C)C)c(C(=O)OC)c1C` the Potency was “inactive”. In the case of `C#C[C@]1(OC(C)=O)CCC2C3CCC4=CC(=O)CC[C@@H]4C3CC[C@@]21C` (stereo partly specified), the Potency is reported as 13.5 µM (active). `Cc1ccc(CN2C(=O)c3ccccc3Sc3ccc(C(=O)NCCCN4CCOCC4)cc32)cc1` was tested, and the Potency was “inactive”. For `CCOC(=O)c1[nH]c2cc(OC)c(OC)cc2c1NC(=O)c1ccc2c(c1)OCO2`, the Potency was “inactive”. For `O=C1C=C(c2ccc(Cl)c(C(F)(F)F)c2)C[C@@H](c2ccc(F)cc2)C1`, the Potency was “inactive”. `CC(C)c1cc(=O)n2[nH]c(SCc3ccccc3)nc2n1` was tested, and the Potency was “inactive”. `Cc1cc(C)c(S(=O)(=O)c2c(C)cccc2C)c(Cl)n1` was tested, and the Potency was 23.9 µM (active). `COC(=O)C1C(=O)NC(SC)=C(C#N)C1c1ccccc1` (stereo unspecified) was tested, and the Potency was “inactive”. `CN1C(=O)/C(=C/c2ccc(OCc3ccccc3F)cc2)NC1=S` was tested, and the Potency was “inactive”. With `COc1ccc(CC(=O)Oc2cc(C)ccc2C)cc1` the Potency was “inactive”. With `COc1cccc(OC)c1C(=O)Nc1ccc2c(c1)N(S(=O)(=O)c1cccs1)CCC2` the Potency was “inactive”. With `O=C1c2cccnc2C(=O)N1Cc1ccc(S(=O)(=O)N2CCN(c3ccc(Cl)cc3)CC2)cc1` the Potency was “inactive”. For `CCN1C(=NCc2ccc(OC)cc2)N[C@@H](CCc2ccccc2)[C@H](C(=O)NCc2ccc(OC)cc2)[C@H]1C`, the Potency was “inactive”. With `CCC(C)Sc1ccc(-c2nc3ccc(C)cn3c2NCc2ccccc2)cc1OC` (stereo unspecified) the Potency was 21.3 µM (active). `CC(Oc1ccc(Cl)cc1Cl)c1nc(-c2ccc(NC(=O)c3cccnc3)cc2)no1` (stereo unspecified) was tested, and the Potency was 21.3 µM (active). In the case of `CSCc1cc(N2CCOCC2)nc(SCc2ccc(Cl)cc2Cl)n1`, the Potency is reported as “inactive”. In the case of `Cc1nc2ccccc2n1CCOc1ccccc1`, the Potency is reported as “inactive”. `COC(CNC(=O)c1cn(C)c2ccc(S(=O)(=O)N3CCOCC3)cc2c1=O)OC` was tested, and the Potency was “inactive”. With `O=C(Nc1ccc(Cl)cc1)c1cc2c(cc1O)[nH]c1ccccc12` the Potency was 3.01 µM (active). In the case of `CCOc1ccccc1N1CCN(C(=O)CCCN2C(=O)c3cccc4cccc(c34)C2=O)CC1`, the Potency is reported as 30.1 µM (active). For `O=C(/C=C/c1ccc(Cl)cc1Cl)NCCSCc1ccccc1`, the Potency was 21.3 µM (active). In the case of `CN(C)S(=O)(=O)Oc1cccc(C(=O)Nc2ccc(Cl)c(Cl)c2)c1`, the Potency is reported as 26.9 µM (active). `CS(=O)(=O)c1ncc(Cl)c(C(=O)Nc2ccc3ccccc3c2)n1` was tested, and the Potency was 30.1 µM (active). In the case of `O=C(Nc1ccncc1)Nc1cc(Cl)ccc1Cl`, the Potency is reported as “inactive”. `CCOC(=O)c1cccc(OCC(O)CNCCOc2ccccc2F)c1` (stereo unspecified) was tested, and the Potency was “inactive”. In the case of `c1ccc2c(CSc3ncnc4nc[nH]c34)cccc2c1`, the Potency is reported as 30.1 µM (active). `Cc1cc(OCc2cc(C(=O)NCc3csc(C(C)C)n3)no2)cc(C)c1Cl` was tested, and the Potency was “inactive”. In the case of `Cc1cccc(OCc2nnc(SCC(=O)N3c4ccccc4CCc4ccccc43)o2)c1`, the Potency is reported as “inactive”.
